From PubChem BioAssay AID1851 (National Center for Advancing Translational Sciences (NCATS), 2009)
Values joined by “and” are separate entries in the source; they are usually repeats but may differ in a detail not shown here. Equal entries are not always repeated. Screen size: about 16,000 compounds; about 2,600 (16%) were called active. Inconclusive results (about 20%) are left out. The call rests on the fitted dose curve; in most records, active means well fitted curve in the direction sought with a large enough effect; inconclusive means small, poorly fitted or top-dose-only effect, or effect the other way; inactive means no such curve, though single readings can be large or run the other way. A selection follows.

Each compound was assayed against Cytochrome P450 2D6 (Homo sapiens) (UniProt P10635) (assay: Cytochrome panel assay with activity outcomes). Conditions: recombinant CYP, pro-luciferin dealkylation, luminescence, p450-cyp2d6; series mostly up to 57.1 µM.
Chain of Cytochrome P450 2D6 (Homo sapiens) (P10635 whole entry, looked up): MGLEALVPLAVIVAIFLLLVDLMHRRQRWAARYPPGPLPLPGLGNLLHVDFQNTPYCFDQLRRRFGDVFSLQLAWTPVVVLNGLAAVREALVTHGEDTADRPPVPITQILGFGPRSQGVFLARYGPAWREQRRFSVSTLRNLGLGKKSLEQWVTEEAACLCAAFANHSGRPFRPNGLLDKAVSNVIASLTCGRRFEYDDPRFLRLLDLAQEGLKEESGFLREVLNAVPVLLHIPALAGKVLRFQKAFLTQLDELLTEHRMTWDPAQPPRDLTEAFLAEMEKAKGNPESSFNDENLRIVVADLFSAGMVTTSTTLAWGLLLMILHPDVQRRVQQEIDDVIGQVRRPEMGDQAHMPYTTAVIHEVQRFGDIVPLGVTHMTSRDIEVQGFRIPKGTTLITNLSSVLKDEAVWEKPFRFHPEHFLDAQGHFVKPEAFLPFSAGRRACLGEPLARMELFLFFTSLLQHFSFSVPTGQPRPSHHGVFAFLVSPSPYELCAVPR
On the % scale 0 is the no-effect control and ±100 the full control effect.

SMILES | AC50 | activity, negative = inhibition
CCn1c(O)c(/C=C2\C=Nc3ccccc32)sc1=Nc1ccc(C)cc1 | inactive | –
CCC(CC)C(=O)Nc1c2c(nn1-c1ccc(OC)cc1)CS(=O)(=O)C2 | inactive | –
COc1ccc(Br)cc1C(=O)Nc1ccc(Cc2ccncc2)cc1 | 0.0398 µM (active) | –
Nc1nc2c(c(=O)[nH]1)N[C@H](CCNc1ccc(C(=O)O)cc1)CN2 | – | 1.76% [at 11.4 µM] (inactive)
O=C1c2ccccc2C(=O)N1CCCCN(C(=O)c1cccc([N+](=O)[O-])c1)c1ccc(Cl)cc1 | inactive | –
Nc1ccc(S(=O)(=O)NC(=O)c2ccccc2)cc1 | inactive | –
CN(C)c1nc(C#N)nc(N2CCOCC2)n1 | inactive | –
CC1(C)O[C@@H]2C[C@H]3[C@H]4C[C@H](F)C5=CC(=O)C=C[C@@]5(C)[C@@H]4[C@H](O)C[C@]3(C)[C@]2(C(=O)CO)O1 | inactive | –
CCCCCOc1ccc(C(=O)NCC2(c3ccccc3)CCOCC2)cc1 | 17.8 µM (active) | –
C1CCC(N=C(NC23CC4CC(CC(C4)C2)C3)N2CCOCC2)CC1 | 0.631 µM (active) | –
c1ccc(-c2csc3ncn4cnnc4c23)cc1 | inactive | –
O=C(N/N=C/c1ccc([N+](=O)[O-])o1)c1cc(-c2ccncc2)nc2ccccc12 | 14.1 µM (active) | –
O=C(c1cccc(F)c1)N1CCC2(CC1)CCN(c1cccc(-c3ccccc3)c1)CC2 | inactive | –
CCOC(=O)c1sc2nc3c(cc2c1N)COC(C(C)C)C3 (configuration not stated) | inactive | –
Cc1ccc(NC(=O)NNS(=O)(=O)c2ccc(Br)cc2)cc1 | inactive | –
Cc1nnc(C)n1/N=C/c1cccs1 | inactive | –
Fc1ccc(CSc2ncnc3sc4c(c23)CCCC4)cc1 | inactive | –
CS(=O)(=O)N1CCC2(CC1)CN(Cc1cc(C(F)(F)F)cc(C(F)(F)F)c1)C2 | 0.398 µM (active) | –
O=C(Nc1nnc(SCc2c(Cl)cccc2Cl)s1)C1CCCO1 (configuration not stated) | inactive | –
CN1CCN(CCc2ccc(Cl)c(Cl)c2)CC1 | 12.6 µM (active) | –
CCN1C(=O)[C@H]2[C@H]3[C@H](O)[C@H](O)C/C(=N/OC[C@@H](O)[C@H]4O[C@H]5OC(C)(C)O[C@H]5[C@@H]4O)[C@@H]3CC[C@@H]2C1=O | – | 7.29% [at 11.4 µM] (inactive)

SMILES | AC50 | activity, negative = inhibition
C#CCCCO/N=C1/C[C@@H](O)[C@@H](O)[C@@H]2[C@@H]3C(=O)N(CCC(=O)OCC)C(=O)[C@H]3CC[C@H]12 | – | 5.95% [at 11.4 µM] (inactive)
CCC(=O)OCN1C(=O)C=CC1=O | – | 6.64% [at 11.4 µM] (inactive)
CC1CN(C(=O)c2cc3c(s2)CCC3)CC(C)O1 (configuration not stated) | inactive | –
Cc1ccccc1CS(=O)(=O)Cc1ccc(C(=O)NCc2cccnc2)o1 | 10 µM (active) | –
O=C(Nc1ccccc1N1CCN(C(=O)c2ccccc2)CC1)c1cc(Br)ccc1Cl | inactive | –
N#CCCn1c(=O)c(-c2ccc(F)cc2)nc2cnc(N3CCOCC3)nc21 | inactive | –
C[C@@H]1O[C@@H](O)[C@@H](O)[C@H](O)[C@H]1O | – | -0.841% [at 11.4 µM] (inactive)
CCCCOC(OCCCC)[C@H](O)CSc1ccc2ccccc2c1 | – | -15.8% [at 11.4 µM] (inactive)
CC(=O)N1CCC2(CCCN(Cc3ccccc3)C2)CC1 | 2.51 µM (active) | –
Nc1ccc(N(c2ccccc2)c2ccc(N)cc2)cc1 | 14.1 µM (active) | –
Brc1ccc(-c2csc(N3CCC(c4ccccc4)C3)n2)cc1 (configuration not stated) | inactive | –
C/C(CCC(=O)OC[C@@H]1O[C@H](C#Cc2ccccc2)C=C[C@@H]1Oc1ccc(C)cc1)=N/OC[C@@H](O)[C@H]1O[C@H]2OC(C)(C)O[C@H]2[C@@H]1O | – | 14.6% [at 11.4 µM] (inactive)
Cc1cc(C)n(CC(=O)N/N=C/c2ccco2)n1 | inactive | –
Cc1nc2cnc(N(C)C)nc2n(Cc2ccc(F)cc2)c1=O | inactive | –
COc1cc(C2C(C#N)=C(N)N(Nc3ccccc3)C3=C2C(=O)CC(C)(C)C3)ccc1OCc1ccccc1 (configuration not stated) | inactive | –
CC(C)(C)C(=O)Nc1nnc(SCC(=O)NCc2cccs2)s1 | inactive | –
O=c1c(-c2cccs2)nc2cnc(N3CCOCC3)nc2n1-c1ccccc1 | inactive | –
NC(N)=NC(N)=Nc1ccc(S(N)(=O)=O)cc1 | – | 4.99% [at 11.4 µM] (inactive)
O=C1C2[C@@H](c3ccccc3)N[C@@H](c3ccccc3)C1[C@H](c1ccccc1)N[C@H]2c1ccccc1 | – | -8.91% [at 11.4 µM] (inactive)
C[C@]12C=CC(=O)C=C1CC[C@@H]1[C@H]3C[C@@H](O)[C@](O)(C(=O)CO)[C@@]3(C)C[C@H](O)[C@]12F | – | 4.42% [at 25.6 µM] (inactive)
CCC(C)OC(=O)C1=C(C)NC(=O)CC1c1ccccc1OC (configuration not stated) | inactive | –

SMILES | AC50 | activity, negative = inhibition
O=[N+]([O-])c1cc(/C=N/N2CCN(C3c4ccccc4-c4ccccc43)CC2)ccc1Cl | inactive | –
CCCCS(=O)(=O)NC1=NCN(Cc2ccco2)CN1 | inactive | –
COc1cccc(/C=N/n2nnc3c(cnn3-c3ccccc3)c2=O)c1 | inactive | –
O=C1c2ccccc2C(=O)N1CC1CCCO1 (configuration not stated) | inactive | –
O=C(c1ccccc1)N(Cc1ccco1)C1CCS(=O)(=O)C1 (configuration not stated) | inactive | –
Nc1nc(-c2ccccc2)c(-c2ccccc2)c(-c2nc(N)nc(-c3ccccc3)c2-c2ccccc2)n1 | – | -0.539% [at 11.4 µM] (inactive)
COc1cc(N)c(Cl)cc1C(=O)NC1CCN(Cc2ccccc2)CC1 | 0.0126 µM (active) | –
CN(C)Cc1ccccc1-c1cc(N(C)C)ncn1 | 1.26 µM (active) | –
CON/C=C(\C=Nc1ccccc1)c1ncc(C(F)(F)F)cc1Cl | inactive | –
C[C@@H](CC(=O)O)[C@@H](N)C(=O)O | inactive | –
O=C(Nc1cccc(OC(=O)c2ccco2)c1)c1ccco1 | inactive | –
O=[N+]([O-])c1ccc(N2CCCCC2)c(Cl)c1N1CCCCC1 | inactive | –
COc1ccccc1CN1CCCC2(CCN(C(C)=O)CC2)C1 | 3.16 µM (active) | –
CC1CCN(C(=O)Nc2ccc3nsnc3c2)CC1 | inactive | –
C[N+]1(CCC[N+]2(C)C[C@H]3[C@H](C2)[C@H]2C=C[C@@H]3CC2)CCOCC1 (some centres not stated) | – | -2.37% [at 11.4 µM] (inactive)
CC(C)CC(=O)N[C@H](C(=O)N[C@H](C(=O)N[C@@H](CC(C)C)[C@H](O)CC(=O)N[C@@H](C)C(=O)N[C@@H](CC(C)C)[C@H](O)CC(=O)O)C(C)C)C(C)C | – | 10.1% [at 25.6 µM] (inactive)
COC(=O)c1ccccc1NC(=O)C1CCN(C(=O)c2ccc(OC)cc2)CC1 | inactive | –
Nc1nc(N)c2nn(-c3ccc(C(=O)O)cc3)nc2n1 | – | -6.74% [at 11.4 µM] (inactive)
Cc1nn(-c2ccc(F)cc2)c(C)c1NS(=O)(=O)c1ccc2ccccc2c1 | 11.2 µM (active) | –
Cc1ccc(-c2ccc(CCC(=O)O)o2)cc1 | inactive | –
COc1ccc(NC(=O)C(=O)NNC(=O)c2cccs2)c(OC)c1 | inactive | –

SMILES | AC50 | activity, negative = inhibition
CCOC(=O)C(C)n1cnc2c(oc3ccccc32)c1=O (configuration not stated) | inactive | –
O=C1c2cccnc2C(O)N1C1CCCCC1 (configuration not stated) | inactive | –
O=C(Nc1nnc(SCc2ccc(Cl)cc2Cl)s1)C1COc2ccccc2O1 (configuration not stated) | inactive | –
Cc1ccc(S(=O)(=O)N[C@H]2COC(=O)C/C=C\[C@@H](C)[C@H](NS(=O)(=O)c3ccc(C)cc3)COC(=O)C/C=C\[C@H]2C)cc1 | – | 4.7% [at 11.4 µM] (inactive)
NC(=O)NC(=O)CSc1nnc(-c2ccco2)n1Cc1ccccc1 | inactive | –
CCCCN1C(=O)C(NC(=O)CC(C)C)(C(F)(F)F)C2=C1CC(C)(C)CC2=O (configuration not stated) | inactive | –
COC(=O)C1CCN(c2cc(=O)n(C3CCCCC3)c(=O)[nH]2)CC1 | inactive | –
Cc1nn(CC(=O)NCc2ccccc2)c(C)c1[N+](=O)[O-] | inactive | –
CCCC[C@H](CC)CN=C(N)NC(N)=NCCCCCCN=C(N)NC(N)=NC[C@@H](CC)CCCC | 3.16 µM (active) | –
Cc1cc(N2CCOCC2)ccc1/C=C1\SC(=O)N(C(C)C)C1=O | inactive | –
O=c1[nH]c(=O)n([C@@H]2C[C@H](O)[C@H](CO)O2)cc1I | – | 3.14% [at 25.6 µM] (inactive)
CCCNC(=O)NS(=O)(=O)c1ccc(Cl)cc1 | inactive | –
CCOC(=O)CCN1C(=O)[C@H]2[C@H]3[C@H](O)[C@H](O)C/C(=N/O[C@@H]4O[C@@H](COC(C)=O)[C@@H](OC(C)=O)[C@@H](OC(C)=O)[C@H]4OC(C)=O)[C@@H]3CC[C@@H]2C1=O | 3.16 µM (active) | –
CN(C)CC/C=C1\c2ccccc2COc2ccccc21 | 15.8 µM (active) and 3.16 µM (active) and 3.98 µM (active) | –
Cn1c(=O)oc2cc(S(=O)(=O)NCCC(=O)N3CC=C(c4ccccc4)CC3)ccc21 | inactive | –
COc1ccc(C(=O)Nc2scc(-c3ccc(Cl)cc3Cl)c2C(N)=O)cc1 | inactive | –
C=C(C)CN(CC#N)CC(=C)C | – | 5.94% [at 11.4 µM] (inactive)
CC(C)CO/N=C1/C[C@@H](O)[C@@H](O)[C@@H]2[C@@H]3C(=O)N(C[C@@H]4CCCO4)C(=O)[C@H]3CC[C@@H]12 | – | 17.5% [at 11.4 µM] (inactive)
O=C1c2cccnc2C(=O)N1Cc1ccc(F)cc1 | inactive | –
